The results in this text go back to PubChem BioAssay (NCI).

Each structure is given as a SMILES string. About 83,000 compounds went through this panel and 20% of them were active in at least one assay; those are over-represented in the sample as a whole.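 Values shown are percent growth following 48 h exposure of cells in 96-well plates to a single concentration of compound; below 10 was considered active.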 Values without a mark were called inactive. Activity calls are given as the source filed them.

Assay in all cases: NCI-60 one-dose screen, 48 h (100 = growth as untreated, 0 = no growth, -100 = all killed)
The subject of one test is SR leukemia. Conditions: 10 µM.
Another test relates to OVCAR-8 ovarian. The settings on record: 10 µM.
The test system of a further test is OVCAR-5 ovarian. The settings on record: 10 µM.
A further test deals with OVCAR-4 ovarian. The settings on record: 10 µM.
The next test relates to SK-OV-3 ovarian. Conditions: 10 µM.
In another test the test system is IGROV1 ovarian. Conditions: 10 µM.
In another test the test system is OVCAR-3 ovarian. Conditions: 10 µM.
For another test, the system named is NCI/ADR-RES ovarian. The settings on record: 10 µM.
Another test has as its system T-47D breast. The settings on record: 10 µM.
A further test concerns BT-549 breast. Conditions: 10 µM.
The subject of a further test is MDA-MB-435 melanoma. Conditions: 10 µM.
The next test concerns SW-620 colon. The settings on record: 10 µM.
Another test relates to MCF7 breast. The settings on record: 10 µM unless noted.
A further test deals with HCT-116 colon. Conditions: 10 µM.
The next test deals with HCC-2998 colon. The settings on record: 10 µM.
The next test deals with KM12 colon. Conditions: 10 µM.
A further test concerns HS 578T breast. The settings on record: 10 µM.

As for `COc1cccc(O)c1O`, the growth in the test on SR leukemia was 29.9%; in the test on OVCAR-8 ovarian, 86.2%; with OVCAR-5 ovarian it was 101%; in the test on OVCAR-4 ovarian it was 96.3%; in the test on SK-OV-3 ovarian, 76.9%; in the test with IGROV1 ovarian, 96.4%. Moreover, the growth was 6.36% (active) with OVCAR-3 ovarian; 85.6% in the test with NCI/ADR-RES ovarian; 84.1% with T-47D breast; 82.3% in the test with BT-549 breast; 6.89% (active) with MDA-MB-435 melanoma; 42.6% in the test with SW-620 colon. Moreover, the growth in the test on MCF7 breast is 20.2%; with HCT-116 colon, 98.6%; with HCC-2998 colon, 99.8%; in the test with KM12 colon, 52.6%.

In the case of `CCCCCCCCCCC1CO1` (stereo unspecified), the growth is 98.5% in the test with SR leukemia; 109% in the test on OVCAR-8 ovarian; 111% with OVCAR-5 ovarian; 98.8% in the test with OVCAR-4 ovarian; 101% in the test on SK-OV-3 ovarian; 111% in the test on IGROV1 ovarian. The growth was 111% in the test on OVCAR-3 ovarian; 118% in the test on HS 578T breast; 110% with NCI/ADR-RES ovarian; 103% in the test on T-47D breast; 112% in the test with MDA-MB-435 melanoma; 106% with SW-620 colon. The growth in the test with MCF7 breast was 92.4%; in the test with HCT-116 colon, 102%; with HCC-2998 colon, 102%; with KM12 colon it was 109%.

For `CCCC(C)OCC(=O)O` (stereo unspecified), the growth in the test on SR leukemia was 94.5%; in the test with OVCAR-8 ovarian, 97.2%; with OVCAR-5 ovarian, 108%; in the test with OVCAR-4 ovarian, 84.8%; in the test on SK-OV-3 ovarian it was 113%; in the test on IGROV1 ovarian, 105%. Further, the growth is 108% in the test with OVCAR-3 ovarian; 117% with HS 578T breast; 107% in the test with NCI/ADR-RES ovarian; 126% in the test with T-47D breast; 127% in the test on BT-549 breast; 108% in the test on MDA-MB-435 melanoma. Also, the growth was 101% with SW-620 colon; 99.9% in the test with MCF7 breast; 101% in the test on HCT-116 colon; 106% in the test with HCC-2998 colon; 101% in the test on KM12 colon.

Consider `O=C(/C=C\c1ccc(O)cc1)c1ccccc1`, for which the growth with SR leukemia is 76.6%; in the test with OVCAR-8 ovarian it was 98.6%; in the test on OVCAR-5 ovarian, 88.4%; in the test on SK-OV-3 ovarian it was 108%; with IGROV1 ovarian, 87.3%; in the test with OVCAR-3 ovarian, 96%. Further, the growth is 110% in the test on HS 578T breast; 101% in the test on NCI/ADR-RES ovarian; 84.6% with T-47D breast; 37.4% in the test on BT-549 breast; 95% in the test on MDA-MB-435 melanoma; 101% in the test with SW-620 colon. Also, the growth in the test with MCF7 breast is 80.8%; with HCT-116 colon, 78.2%; in the test on HCC-2998 colon, 112%; in the test with KM12 colon, 71%.

Take `CC1=NN(c2ccccc2)C(=O)/C1=C\N1CC(=O)NC1=S`: the growth in the test on SR leukemia was 89.1%; in the test on OVCAR-8 ovarian it was 102%; with OVCAR-5 ovarian, 119%; in the test on OVCAR-4 ovarian, 102%; in the test on SK-OV-3 ovarian, 101%; in the test with IGROV1 ovarian, 106%. The growth in the test on OVCAR-3 ovarian was 111%; in the test on NCI/ADR-RES ovarian, 103%; with T-47D breast it was 97.1%; with MDA-MB-435 melanoma, 105%; with SW-620 colon, 106%; with MCF7 breast it was 103%. In addition, the growth with HCT-116 colon was 106%; in the test on HCC-2998 colon, 108%.

As to `CC1=CC(C)(C)NC(=S)N1c1ccc(S(=O)(=O)O)c2cccc(S(=O)(=O)O)c12`, the growth with SR leukemia is 109%; in the test with OVCAR-8 ovarian it was 114%; in the test with OVCAR-5 ovarian, 105%; in the test with OVCAR-4 ovarian it was 117%; in the test on SK-OV-3 ovarian, 115%; in the test on IGROV1 ovarian, 95.9%. Besides, the growth is 99.9% in the test on OVCAR-3 ovarian; 92.8% in the test on HS 578T breast; 110% in the test with NCI/ADR-RES ovarian; 106% with T-47D breast; 106% with MDA-MB-435 melanoma; 95.2% in the test on SW-620 colon. Further, the growth in the test with MCF7 breast is 108%; in the test on HCT-116 colon it was 107%; in the test on HCC-2998 colon, 108%; with KM12 colon, 94.6%.

For `CC1=C(/C=C/C(C)=C/C=C/C(C)=C/CO)C(C)(C)CCC1`, the growth in the test on SR leukemia is 94.8%; with OVCAR-8 ovarian, 101%; in the test on OVCAR-5 ovarian it was 108%; in the test with OVCAR-4 ovarian it was 112%; with SK-OV-3 ovarian it was 114%; with IGROV1 ovarian, 117%. The growth with OVCAR-3 ovarian is 109%; with HS 578T breast it was 105%; with NCI/ADR-RES ovarian, 103%; in the test on T-47D breast, 96.6%; in the test with BT-549 breast, 108%; in the test on MDA-MB-435 melanoma, 107%. Moreover, the growth was 109% in the test on SW-620 colon; 125% with MCF7 breast; 107% in the test on HCT-116 colon; 108% in the test with HCC-2998 colon; 109% in the test on KM12 colon.

Regarding `CN(C)C(C)(C)CC(C)(C)C`, the growth in the test on SR leukemia was 93.5%; in the test on OVCAR-8 ovarian it was 109%; in the test on OVCAR-5 ovarian it was 102%; in the test on OVCAR-4 ovarian, 108%; in the test on SK-OV-3 ovarian, 109%; with IGROV1 ovarian, 106%. Also, the growth with OVCAR-3 ovarian is 100%; in the test with HS 578T breast, 104%; in the test with NCI/ADR-RES ovarian, 103%; in the test on T-47D breast, 104%; with MDA-MB-435 melanoma, 109%; with SW-620 colon, 101%. Also, the growth in the test on MCF7 breast was 101%; in the test with HCT-116 colon, 100%; in the test with HCC-2998 colon, 109%; with KM12 colon, 93.6%.

On to `NCCCN`, for which the growth with SR leukemia was 101%; in the test with OVCAR-8 ovarian, 104%; in the test with OVCAR-5 ovarian, 107%; with OVCAR-4 ovarian it was 90%; with SK-OV-3 ovarian it was 105%; in the test on IGROV1 ovarian, 113%. For the same compound, the growth was 111% in the test on OVCAR-3 ovarian; 104% in the test with HS 578T breast; 112% in the test on NCI/ADR-RES ovarian; 98.6% in the test with T-47D breast; 106% in the test with BT-549 breast; 109% with MDA-MB-435 melanoma. Besides, the growth in the test with SW-620 colon was 104%; with MCF7 breast, 96.7%; in the test on HCT-116 colon it was 109%; in the test on HCC-2998 colon it was 112%; in the test on KM12 colon, 107%.

For `Cc1ccncc1C(N)=O`, the growth in the test on SR leukemia is 109%; in the test on OVCAR-8 ovarian, 107%; with OVCAR-5 ovarian, 138%; in the test on OVCAR-4 ovarian it was 96.8%; in the test on SK-OV-3 ovarian, 101%; in the test with OVCAR-3 ovarian, 90.6%. Besides, the growth was 116% with HS 578T breast; 133% in the test on NCI/ADR-RES ovarian; 84.5% in the test on T-47D breast; 111% in the test on BT-549 breast; 118% with MDA-MB-435 melanoma; 98.4% with SW-620 colon. Further, the growth in the test with MCF7 breast was 96%; in the test on HCT-116 colon, 94.5%; with HCC-2998 colon it was 124%; in the test on KM12 colon, 90.1%.
